Screening results (PubChem BioAssay)
E coli Lon inh – inhibitors of E. coli Lon protease; 0.42% of 360,000 active; inhibition, % at 7.94 µM; AID 602123; P0A9M0; purified E. coli Lon protease, fluorescence polarization; in the data active means inhibition above about 13%, passing the limit was not always enough;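 further: 0% = enzyme with probe and DMSO and 100% = no enzyme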
Bcl-xL primary – blocks human Bcl-xL binding to Bim BH3 peptide; Q07817; GST-Bcl-xL / FITC-Bim BH3 peptide fluorescence polarization; inhibition, % at 10.9 µM; 0.7% of 320,000 active;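 active means inhibition above the mean of all tested compounds plus 3 SD, cutoff set per campaign, cut at about 30% in these data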;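 further: 0% = DMSO wells and 100% = unlabeled Bim-BH3 peptide competitor; inhibitors lower millipolarization by displacing the labeled peptide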
MEX-5 binding – C. elegans MEX-5 TCR-2 RNA binding activity; Q9XUB2; activity score (negative = inhibition of binding), % at 10 µM; 0.38% of 300,000 active; AID 1832; MEX-5/FITC-TCR2 RNA binding, fluorescence polarization; hits give low values;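 active means inhibition past about -25% in most replicates, and total fluorescence under double the plate's negative control median, limit read from the data; inconclusive means replicates evenly split on the limit, or fluorescence at least double controls; inactive means too little inhibition in most replicates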;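 further: 0% = DMSO and -100% = 5 µM competing unlabeled TCR2 RNA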
GLD-1 RNA inh – GLD-1-TGE RNA interaction inhibition (C. elegans); Q17339; purified GLD-1 + fluorescein TGE RNA, fluorescence polarization; inhibition, % at 5.96 µM; 0.44% of 320,000 active;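 active means percent inhibition above a per-plate cutoff, the plate mean of test compounds plus 3 SD, cut at about 30% in these data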;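 further: 0% = DMSO wells with GLD-1 and probe and 100% = wells lacking GLD-1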
EBV gp42 block – inhibitors of Epstein-Barr virus glycoprotein 42. Q1HVG2. Fluorescence polarization binding assay, mP read-out. inhibition, % (tested at 21.74 µM). 0.42% of 220,000 active; in the data active means inhibition above about 50%
Numbers without * were called inactive; ? = inconclusive; . = no result shown; + = active, no number. Most compounds without a hit are left out; they make up all but 1.3% or so of the library.

SMILES | E coli Lon inh | Bcl-xL primary | MEX-5 binding | GLD-1 RNA inh | EBV gp42 block
Cc1nc2ccc(NC(=S)NCCCO)cc2nc1C | -11 | 6 | -1 | 2 | 0
CCN(CC)c1ccc(/C=C/c2nc3ccccc3s2)cc1 | . | -41 | -32* | -66 | -20
CCCC#CCN1CCN(C23CC4CC(CC(C4)C2)C3)CC1 | -9 | 1 | 2 | -1 | .
Cc1[nH][nH]c(=O)c1N=Nc1ccc(S(N)(=O)=O)cc1 | -5 | 1 | -59* | 1 | .
O=C(O)c1cc(N2C(=O)C3C4C=CC(C4)C3C2=O)ccc1N1CCOCC1 (configuration not stated) | -8 | 0 | 2 | -3 | 9
CSC1=NSC2=NC(=O)/C(=C\c3coc4ccccc4c3=O)C(=N)N12 | -360 | -17 | . | -91 | 76*
CCN(CC)CCNC(=O)c1ccc(NC(=O)c2cccc(S(=O)(=O)N(C)C3CCCCC3)c2)cc1 | -8 | . | . | . | .
O=C(Nc1ccc(Br)cc1)c1cc(-c2ccncc2)nc2ccccc12 | -3 | . | . | 0 | .
O=C1Nc2ccc(Cl)cc2C12Nc1ccccc1-c1nnc(SCc3ccccc3F)nc1O2 (configuration not stated) | 4 | 5 | -7 | -2 | 102*
COc1ccccc1C(=O)NC(=O)CSc1nnc(SC)s1 | -7 | -13 | -2 | -1 | .
COc1ccc(-n2c(O)c(/C=N/NS(=O)(=O)c3ccc(C)cc3)c3ccccc3c2=O)cc1OC | -498 | 48* | 5 | -74 | -22
CCN(CC)c1ccc2cc(-c3nc(-c4ccc(OC)cc4)cs3)c(=O)oc2c1 | . | 107* | . | 67* | 92*
Cc1cc2cc(CNC(=O)NC3CCCCC3)ccc2n1C | -12 | 6 | 2 | 6 | -9
O=S(=O)([N-]c1nc2ccccc2nc1-[n+]1ccc(CCCc2ccccc2)cc1)c1cccs1 | 14 | 30 | -29* | 17 | 36
O=C1CCC/C1=c1\s/c(=C\c2cccnc2)c(=O)n1-c1ccccc1 | -9 | -3 | -26* | 3 | -22
N=C1/C(=C/c2coc3ccccc3c2=O)C(=O)N=C2SC(c3ccco3)=NN12 | -326 | -26 | ? | -35 | 45
COc1ccc2nc(N=Nc3ccc(N(C)C)cc3)sc2c1 | 3 | . | . | . | -12
Oc1ccc(-c2cn3c(n2)SCC3)cc1O | 4 | 28 | -40* | 6 | -22
O=C1NC(=O)/C(=C/c2ccc(-c3cc(C(=O)O)ccc3Cl)o2)S1 | -10 | 21 | -9 | 3 | .
Cc1[nH]c(=O)[nH]c(=O)c1S(=O)(=O)N1CCCC(C(=O)N2CCN(c3cccc(C(F)(F)F)c3)CC2)C1 (configuration not stated) | -10 | -1 | -2 | -7 | -3
C=C1/C=C(\C)[C@](C)(O)C[C@H](O)CC(=O)[C@H](O)[C@@H](O)[C@H](C)C[C@H](C)OC(=O)/C(C)=C/CC/C=C/[C@@H]2O[C@H]2C[C@H](C)C1 | . | . | . | 4 | .
CC(=O)c1ccc(NC(=O)c2ccc3nc(-c4ccco4)c(-c4ccco4)nc3c2)cc1 | -6 | 39* | -6 | 13 | 99*
CCOC(=O)C1=CCN(S(=O)(=O)c2ccc(C)cc2)C1c1cccc(Cl)c1 (configuration not stated) | 5 | . | . | . | .
CCCCN(C)C(=O)c1cccc(OC2CCN(CC(C)(C)C)CC2)c1 | 1 | 3 | -31* | -3 | .
CCOC(=O)C1=C(C)OC(N)=C(C#N)C1c1ccc(O)c(OC)c1 (configuration not stated) | -2 | 0 | -40* | 6 | -20
SMILES | E coli Lon inh | Bcl-xL primary | MEX-5 binding | GLD-1 RNA inh | EBV gp42 block
O=C1c2cccc(O)c2C(=O)c2c(O)cc(CO)cc21 | . | 93* | -9 | 81* | .
Cc1ccc(C)c(N2CCN(C(=O)c3cc4ccccn4n3)CC2)c1 | 9 | 49* | -29* | 24 | 11
Nc1nc(N)c2c(ccc3c2ccn3Cc2cccc([N+](=O)[O-])c2)n1 | -2 | . | . | . | .
CC(C)N1CCc2c(sc(NC(=O)c3ccc4ccccc4c3)c2C(N)=O)C1 | -310 | -62 | -37* | -98 | .
COc1ccc(C2=CC3=C(Br)C(=O)C(C)(OC(=O)c4cccs4)C(=O)C3=CO2)cc1 (configuration not stated) | -26 | 20 | -34* | 13 | .
Cn1c(=O)c2[nH]c(N=NNc3ccccc3F)nc2n(C)c1=O | -1 | 10 | -34* | 2 | -7
CC1(c2ccccc2)NC(=O)N(NC(=O)COC(=O)c2cc(Br)ccc2O)C1=O (configuration not stated) | 1 | -6 | 3 | 3 | .
COC1CCN(C(=O)CC2C(=O)NCCN2CC(C)(C)C)CC1 (configuration not stated) | 3 | 45* | -1 | 28 | -3
Cc1ccc(C)n1Cc1ccc(C(=O)O)cc1 | -3 | 41* | . | 22 | 7
Cc1ccc(N=Cc2sc(O)c3ccccc23)c(C)c1 | 10 | -17 | -31* | -136 | -128
Cc1onc(-c2c(F)cccc2Cl)c1C(=O)NCc1ccccc1 | -1 | 4 | -3 | 10 | .
